Bioassay records as filed in PubChem BioAssay.
Tau fibril FP = blocks human tau fibril formation measured by polarization; K18 P301L tau heparin fibrillization, Alexa594 FP, 6 h; P10636; Potency, µM (top dose mostly 57.7 µM), for inactives: top-dose activity, negative = inhibition, usual class: inhibitors; AID 1468; 0.39% of 280,000 active; active means well fitted curve in the direction sought with a large enough effect; inconclusive means small, poorly fitted or top-dose-only effect, or another doubt; inactive means no such curve, though single readings can be large; an effect the other way counts as inactive or inconclusive; further: nearly all actives have a fitted effect of over 55% in size
Target sequence (P10636 561-689 P618L limits assumed): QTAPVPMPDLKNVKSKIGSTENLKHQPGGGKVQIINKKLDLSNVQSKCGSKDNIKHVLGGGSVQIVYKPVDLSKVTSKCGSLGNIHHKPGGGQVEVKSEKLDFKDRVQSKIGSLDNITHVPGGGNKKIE
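FP of Alexa 594-tau after heparin (20 uM) induction. Substrate: human K18 P301L, 15 uM unlabeled, 0.24 uM labeled. Buffer 100 mM sodium acetate pH 7. 6 hr, 37 C.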
ALDH1A1 block = inhibitors of human aldehyde dehydrogenase 1A1; P00352; Purified ALDH1A1, NADH fluorescence, propionaldehyde substrate; Potency, µM (highest dose often 75.3 µM), inactives show at the highest dose activity, negative = inhibition, most hits filed as inhibitors; 7.3% of 220,000 active;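 further: plate controls were no enzyme wells and a reference inhibitor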
Target sequence (P00352 whole entry, looked up): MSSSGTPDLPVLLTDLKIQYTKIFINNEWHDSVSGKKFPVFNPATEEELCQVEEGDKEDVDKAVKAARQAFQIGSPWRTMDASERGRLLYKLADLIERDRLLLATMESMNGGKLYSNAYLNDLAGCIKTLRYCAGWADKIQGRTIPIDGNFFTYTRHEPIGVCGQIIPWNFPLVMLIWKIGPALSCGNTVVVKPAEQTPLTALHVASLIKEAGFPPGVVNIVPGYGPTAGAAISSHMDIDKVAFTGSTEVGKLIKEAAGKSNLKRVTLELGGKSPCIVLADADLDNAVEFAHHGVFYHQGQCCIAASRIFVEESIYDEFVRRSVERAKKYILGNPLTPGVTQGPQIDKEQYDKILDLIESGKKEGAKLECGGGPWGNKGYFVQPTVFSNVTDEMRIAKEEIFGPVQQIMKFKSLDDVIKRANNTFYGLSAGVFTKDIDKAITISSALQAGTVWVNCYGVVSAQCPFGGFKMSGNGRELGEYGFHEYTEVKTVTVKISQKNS
Tau fluor counter = counter-screen for tau fibril formation inhibitors | tau K18 P301L Alexa594 fluorescence, heparin fibrillization | Potency, µM (series often up to 57.7 µM), for inactives: top-dose activity change, negative = decrease | 0.93% of 280,000 active; active means well fitted curve in the direction sought with a large enough effect; inconclusive means small, poorly fitted or top-dose-only effect, or another doubt; inactive means no such curve, though single readings can be large; an effect the other way counts as inactive or inconclusive; further: nearly all actives have a fitted effect of over 55% in size
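Human K18 P301L tau (15 uM unlabeled plus 0.24 uM Alexa 594-labeled, final) in 100 mM sodium acetate pH 7 was mixed with compound and 20 uM heparin and incubated 6 hr at 37 C.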
HPGD block = blocks human HPGD enzyme activity. P15428. 4.3% of 150,000 active. purified HPGD, NADH fluorescence kinetic, PGE2 substrate. Potency, µM, for inactives: top-dose activity change, negative = inhibition, actives largely listed as inhibitors. AID 894
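20 nM HPGD preincubated 15 min at room temperature with compound in 50 mM Tris-HCl pH 8, 0.01% Tween 20. Started with 1 mM NAD+ and 30 uM prostaglandin E2; NADH fluorescence (360/450 nm) read 5 times over 30-s intervals, last minus first.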
Tau ThT inhib = tau fibrillization inhibition (ThT binding). P10636. recombinant tau K18 P301L, heparin-induced fibrillization, ThT fluorescence. Potency, µM (top dose mostly 57.4 µM), for inactives: at the top dose activity, negative = inhibition, usual class: inhibitors. 2.1% of 270,000 active. AID 1460; active means well fitted curve in the direction sought with a large enough effect; inconclusive means small, poorly fitted or top-dose-only effect, or another doubt; inactive means no such curve, though single readings can be large; an effect the other way counts as inactive or inconclusive; further: nearly all actives have a fitted effect of over 55% in size
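Fibril formation assay: tau K18 P301L at 15 uM with trace Alexa 594 label, heparin inducer 20 uM, pH 7 sodium acetate buffer, 37 C for 6 hr; endpoint ThT signal.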
KDM4E inh = JMJD2E (human) inhibition; B2RXH2; JMJD2E catalytic domain, FDH-coupled NADH fluorescence (FDH is formaldehyde dehydrogenase); Potency, µM (titrated, usually from 57.1 µM), inactives show top-dose activity change, negative = inhibition, hits mostly inhibitors; 1.6% of 230,000 active;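 further: 0% = wells with enzyme and -100% = buffer wells without enzyme; nearly all actives have a fitted effect of over 50% in size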
* marks the source's active call; other numbers are inactive results; [ ] = remark or other dose. The list is not random: actives were taken first. Their share in the collection is about 9.9%. Unless noted, the call rests on the fitted dose curve; in most records, active means well fitted inhibition curve with a large enough effect (not every such curve was filed as active); inconclusive means small, poorly fitted or top-dose-only effect, or another doubt; inactive means no such curve, though single readings can be large or run the other way. Unless noted, on the % scale 0 is the no-effect control and ±100 the full control effect; potency means the concentration at half of the fitted maximal effect.

How did C=CCN1C(=O)/C(=C\C=C2\N(C)c3ccccc3C2(C)C)SC1=S do in these assays?
Tau fibril FP: -7%; ALDH1A1 block: -2%; Tau fluor counter: 17%; HPGD block: -14%; Tau ThT inhib: inconclusive; KDM4E inh: -3%

Results for Cc1cc(NC(=O)CSc2ncccc2C(=O)O)no1 ?
Tau fibril FP: -2%; ALDH1A1 block: 8%; Tau fluor counter: -8%; Tau ThT inhib: -6%; KDM4E inh: inconclusive

What do the screens show for `CC(C)Cc1nnc(NS(=O)(=O)Cc2ccccc2)s1`?
Tau fibril FP: 6%; ALDH1A1 block: 13µM*; Tau fluor counter: 10%; HPGD block: 20µM*; Tau ThT inhib: 14%; KDM4E inh: -4%

How did CCOC(=O)c1ccc(-n2c(=S)sc3c(=O)[nH]c(C)nc32)cc1 do in these assays?
Tau fibril FP: -5%; ALDH1A1 block: 7.1µM*; Tau fluor counter: -9%; HPGD block: 6.3µM*; Tau ThT inhib: inconclusive; KDM4E inh: -1%

How did COc1ccc2cc(/C=C3\SC(=S)NC3=O)c(N3CCOCC3)nc2c1 do in these assays?
Tau fibril FP: 4%; ALDH1A1 block: 22%; Tau fluor counter: -24%; HPGD block: 20µM*; Tau ThT inhib: 16µM*; KDM4E inh: -7%

What do the screens show for `O=C(NCc1ccncc1)c1ccc(N2CCCC2)c([N+](=O)[O-])c1`?
Tau fibril FP: 1%; ALDH1A1 block: inconclusive; Tau fluor counter: -9%; Tau ThT inhib: inconclusive; KDM4E inh: 16%

Results for COc1ccc(CN(C2CCCC2)S(=O)(=O)c2ccc(-n3cnnn3)cc2)cc1OC ?
Tau fibril FP: -14%; ALDH1A1 block: 1.8µM*; Tau fluor counter: -27%; HPGD block: -12%; Tau ThT inhib: -11%; KDM4E inh: 4%

Results for O=C(Nc1cc(C(F)(F)F)ccc1N1CCOCC1)c1ccco1 ?
Tau fibril FP: -14%; ALDH1A1 block: 8%; Tau fluor counter: 1%; HPGD block: -13%; Tau ThT inhib: -12%; KDM4E inh: 7%

Results for COC(=O)C1CCN(C(=O)COC(=O)c2ccc(OC)c(S(=O)(=O)N3CCCc4ccccc43)c2)CC1 ?
Tau fibril FP: 2%; ALDH1A1 block: 4.5µM*; Tau fluor counter: -1%; Tau ThT inhib: 1%; KDM4E inh: -1%

What do the screens show for `Cc1ccc(NC(=O)C(=O)NCCOc2ccc(Cl)cc2)c(C)c1`?
Tau fibril FP: -6%; ALDH1A1 block: 20%; Tau fluor counter: 3%; HPGD block: -8%; Tau ThT inhib: -1%; KDM4E inh: -1%

What do the screens show for `COc1ccc(-c2cn(-c3ccc(C)cc3)c(S(=O)(=O)CC(=O)Nc3ccc(F)cc3)n2)cc1`?
Tau fibril FP: inconclusive; Tau fluor counter: inconclusive; Tau ThT inhib: -10%

How did O=C(NC(=S)Nc1ccc(S(=O)(=O)Nc2nccs2)cc1)c1ccccc1 do in these assays?
Tau fibril FP: 7%; ALDH1A1 block: 32µM*; Tau fluor counter: 2%; HPGD block: -6%; Tau ThT inhib: 6%; KDM4E inh: -3%

Results for CN(c1ccccc1)S(=O)(=O)c1nnc(NC(=O)c2ccco2)s1 ?
Tau fibril FP: -6%; Tau fluor counter: 2%; Tau ThT inhib: -12%

Results for CCCCN(CCCC)CCCNC(=O)Cn1cc2c(n1)-c1c(oc(C(=O)N3CCCC3)c1C)CC2 ?
Tau fibril FP: -8%; Tau fluor counter: -10%; Tau ThT inhib: -5%

Results for CCOC(=O)c1ccccc1NC(=O)c1cnc(N2CCOCC2)c2ccccc12 ?
Tau fibril FP: 2%; Tau fluor counter: -16%; Tau ThT inhib: -7%

Results for O=C(CCCCCNC(=S)Nc1ccc(Cl)cc1)C[N+](=O)[O-] ?
Tau fibril FP: -14%; ALDH1A1 block: 10µM*; Tau fluor counter: -18%; Tau ThT inhib: -14%; KDM4E inh: 2%

What do the screens show for `CCc1ccc2occ(CC(=O)Nc3ccc(OC)c(Cl)c3)c2c1`?
Tau fibril FP: inconclusive; Tau fluor counter: 25µM*[quencher]; Tau ThT inhib: inconclusive

What do the screens show for `CC1(C)CC(=O)C(N=Nc2ccc(C(F)(F)F)cc2[N+](=O)[O-])=C(O)C1`?
Tau fibril FP: 15%; ALDH1A1 block: 3.5µM*; Tau fluor counter: -26%; Tau ThT inhib: inconclusive; KDM4E inh: 13µM*

What do the screens show for `Cc1cccc(C)c1NC(=O)Cn1c(=O)n(CCCS(=O)(=O)C2CCCCC2)c(=O)c2ccccc21`?
Tau fibril FP: -3%; Tau fluor counter: -2%; Tau ThT inhib: 3%

Results for Cc1ccc(C(=O)CSc2nc3cc(S(=O)(=O)N4CCOCC4)ccc3o2)cc1 ?
Tau fibril FP: inconclusive; ALDH1A1 block: 14µM*; Tau fluor counter: -28%; HPGD block: 25µM*; Tau ThT inhib: inconclusive; KDM4E inh: -11%

What do the screens show for `N[C@@H](CSCc1ccc(I)cc1)C(=O)O`?
ALDH1A1 block: 2%[13.5 µM]; HPGD block: -4%

What do the screens show for `COC(=O)Cc1c(C)c2ccc3c(c2oc1=O)CN(Cc1ccc(Cl)cc1)CO3`?
Tau fibril FP: 1%; Tau fluor counter: -10%; Tau ThT inhib: -10%

What do the screens show for `Cc1ccc(CCNc2ncnc3onc(C)c23)cc1`?
Tau fibril FP: 0%; Tau fluor counter: -6%; Tau ThT inhib: 1%

What do the screens show for `CCOC(=O)c1cccc(Nc2ccc3cc(S(=O)(=O)N4CCCCC4)ccc3n2)c1`?
Tau fibril FP: inconclusive; Tau fluor counter: 11µM*[quencher]; Tau ThT inhib: inconclusive

What do the screens show for `Cc1ccc(NS(=O)(=O)c2ccc(NC(=O)c3cccc(NC(=O)C(C)C)c3)cc2)cc1`?
Tau fibril FP: inconclusive; ALDH1A1 block: 6%; Tau fluor counter: inconclusive; HPGD block: -5%; Tau ThT inhib: 17%; KDM4E inh: -1%

What do the screens show for `CCCCCn1c(SCc2cccc(C)c2)nc2c1c(=O)[nH]c(=O)n2C`?
Tau fibril FP: 2%; Tau fluor counter: -8%; Tau ThT inhib: inconclusive; KDM4E inh: 8%
